“And” between values parts separate entries of the source, which are not always exact repeats. Equal values may be shown once. Records with an inconclusive call do not appear. The source made the active and inactive calls. Calls follow the shape of the dose curve; as a rule, active = well fitted inhibition curve with a large enough effect in the repeat runs; inconclusive = weak or mixed curves; inactive = no such curve, though single readings can be large or run the other way.
The compounds below were run against Cytochrome P450 2C9 (Homo sapiens) (UniProt P11712) (assay: Cytochrome P450 Family 2 Subfamily C Member 9 (CYP2C9) small molecule antagonists: luciferase reporter qHTS assay (AID 1671198; also: nearly all actives have a fitted effect of over 50% in size)). Conditions: P450-Glo CYP2C9 enzyme assay, luciferin luminescence; series mostly up to 115 µM.
Outline: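 P450-Glo proluciferin substrate with CYP2C9 enzyme; 10 min RT preincubation, then NADPH regeneration 1 h at 37C; luciferin detection reagent 20 min RT, luminescence in relative luminescence units.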
Potency is read from the fitted curve at half-maximal effect.

Chain of Cytochrome P450 2C9 (Homo sapiens) (P11712 whole entry, looked up): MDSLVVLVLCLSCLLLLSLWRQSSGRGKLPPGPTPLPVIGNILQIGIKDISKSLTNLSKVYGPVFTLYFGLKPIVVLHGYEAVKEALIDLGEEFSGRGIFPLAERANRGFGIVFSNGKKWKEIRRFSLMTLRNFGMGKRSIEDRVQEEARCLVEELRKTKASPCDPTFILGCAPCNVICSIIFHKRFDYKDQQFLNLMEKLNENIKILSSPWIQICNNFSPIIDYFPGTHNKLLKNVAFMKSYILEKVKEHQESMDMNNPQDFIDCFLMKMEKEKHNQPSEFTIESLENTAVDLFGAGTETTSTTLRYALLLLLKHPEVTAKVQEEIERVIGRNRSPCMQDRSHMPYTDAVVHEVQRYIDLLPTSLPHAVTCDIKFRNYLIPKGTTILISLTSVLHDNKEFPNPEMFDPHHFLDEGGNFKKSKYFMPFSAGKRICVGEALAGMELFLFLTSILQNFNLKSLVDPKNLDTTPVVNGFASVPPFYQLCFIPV

Row | SMILES | Potency
1 | CC(C)CC(C)N (configuration not stated) | inactive
2 | O=C1C=CC(=O)c2ccccc21 | 11.2 µM (active)
3 | COC(=O)N(C(=O)N1COC2(C(=O)OC)Cc3cc(Cl)ccc3C2=N1)c1ccc(OC(F)(F)F)cc1 (configuration not stated) | 4.9 µM (active)
4 | CC(Cc1ccc(C(C)(C)C)cc1)CN1C[C@@H](C)O[C@@H](C)C1 (some centres not stated) | 35.6 µM (active)
5 | Cc1cccc(OP(=O)(Oc2cccc(C)c2)Oc2cccc(C)c2)c1 | 35.6 µM (active)
6 | Oc1ccccc1Br | inactive
7 | Cc1cc(Cl)ccc1O[C@H](C)C(=O)O | inactive
8 | [Cl][Sb]([Cl])[Cl] | inactive
9 | N#C/C=C/C#N | 37.3 µM (active)
10 | C=CC(=O)N(C)C | inactive
11 | CCCOCC(=Nc1ccc(Cl)cc1C(F)(F)F)n1ccnc1 | 5.03 µM (active)
12 | CN(CCCC(O)c1cccnc1)N=O (configuration not stated) | inactive
13 | CC(C)CC(C)Nc1ccc(Nc2ccccc2)cc1 (configuration not stated) | 3.5 µM (active)
14 | CC(O)C#N (configuration not stated) | inactive
15 | c1ccc2cc3c(cc2c1)-c1cccc2cccc-3c12 | inactive
16 | N#CNC#N | inactive

Row | SMILES | Potency
17 | CCOP(=S)(OCC)SCS(=O)(=O)CC | 12.6 µM (active)
18 | ClC(Cl)=C(c1ccc(Cl)cc1)c1ccc(Cl)cc1 | 14.5 µM (active) and 12.6 µM (active)
19 | Clc1ccc(CCC(Cn2ccnc2)Sc2c(Cl)cccc2Cl)cc1 (configuration not stated) | 0.0871 µM (active)
20 | Nc1ccc(Sc2ccc(N)cc2)cc1 | 1.23 µM (active)
21 | O=C(O)C1C2CCC(O2)C1C(=O)O (configuration not stated) | inactive
22 | c1cc[c]([Sb]([c]2ccccc2)[c]2ccccc2)cc1 | 17.8 µM (active)
23 | Oc1c(Br)c(Br)c(Br)c(Br)c1Br | 35.8 µM (active)
24 | Cc1cc(N=Nc2ccccc2C)ccc1N | 5.03 µM (active) and 5.64 µM (active)
25 | CC1(C)CC/C(=C/c2ccc(Cl)cc2)C1(O)Cn1cncn1 (configuration not stated) | 1.12 µM (active)
26 | CCCCCCCCCCCCCCCCCCn1cc[n+](C)c1 | 50 µM (active)
27 | Cc1ccc(CCl)cc1 | inactive
28 | CCOCn1c(-c2ccc(Cl)cc2)c(C#N)c(Br)c1C(F)(F)F | 8.94 µM (active)
29 | CC(=O)c1ccc(-c2ccccc2)cc1 | 15.9 µM (active)
30 | CC[C@H](C)[C@H]1O[C@]2(C=C[C@@H]1C)C[C@@H]1C[C@@H](C/C=C(\C)[C@@H](O[C@H]3C[C@H](OC)[C@@H](O[C@H]4C[C@H](OC)[C@@H](O)[C@H](C)O4)[C@H](C)O3)[C@@H](C)/C=C/C=C3\CO[C@@H]4[C@H](O)C(C)=C[C@@H](C(=O)O1)[C@]34O)O2 | 10.5 µM (active)
31 | CC(C)[C@H](C(=O)OC(C#N)c1cccc(Oc2ccccc2)c1)c1ccc(OC(F)F)cc1 (some centres not stated) | 3.99 µM (active)
32 | CC(Cl)CN(C)C (configuration not stated) | inactive

— PubChem BioAssay (Tox21)
